Each structure is given as a SMILES string. Values without a mark were called inactive. A call without a number means that no potency is given here. Calls of active or inactive are those of the source. The call rests on the fitted dose curve.

Chain of Acetylcholinesterase (Homo sapiens) (P22303 whole entry, looked up): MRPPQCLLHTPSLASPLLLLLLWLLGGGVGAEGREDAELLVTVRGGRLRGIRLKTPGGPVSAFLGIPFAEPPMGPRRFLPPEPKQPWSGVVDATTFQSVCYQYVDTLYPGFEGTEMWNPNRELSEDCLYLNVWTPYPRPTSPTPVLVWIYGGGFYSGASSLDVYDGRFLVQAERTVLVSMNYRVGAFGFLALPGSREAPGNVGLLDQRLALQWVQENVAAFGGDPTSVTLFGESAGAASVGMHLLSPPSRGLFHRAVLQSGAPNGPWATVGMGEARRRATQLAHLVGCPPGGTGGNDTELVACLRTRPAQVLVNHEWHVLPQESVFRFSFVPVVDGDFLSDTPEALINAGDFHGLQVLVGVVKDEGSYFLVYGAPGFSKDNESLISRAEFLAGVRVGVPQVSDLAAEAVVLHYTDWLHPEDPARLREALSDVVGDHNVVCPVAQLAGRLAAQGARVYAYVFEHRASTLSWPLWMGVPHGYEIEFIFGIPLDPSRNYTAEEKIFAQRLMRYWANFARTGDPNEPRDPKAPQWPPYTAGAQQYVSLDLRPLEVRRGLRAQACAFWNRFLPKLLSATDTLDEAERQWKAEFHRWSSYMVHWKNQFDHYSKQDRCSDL

The test deals with Acetylcholinesterase (Homo sapiens) (UniProt P22303). Briefly: Acetylcholinesterase (AChE) small molecule antagonists: enzyme-based qHTS assay with human liver microsomes (AID 1347399). Further: nearly all actives have a fitted effect of over 60% in size. As to conditions: Potency: qHTS inhibition; outcome: qHTS inhibition; series mostly up to 115 µM. Summed up:
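Recombinant human AChE (50 mU/mL in the enzyme mix) and human liver microsomes (0.25 mg/mL final) were preincubated with compound and NADPH (0.25 mg/mL final) for 30 min at 37 C. Acetylthiocholine/DTNB was then added; thiocholine was read colorimetrically after 10 min at room temperature.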
Regarding `CC(C)c1nc(CN(C)C(=O)N[C@H](C(=O)N[C@@H](Cc2ccccc2)C[C@H](O)[C@H](Cc2ccccc2)NC(=O)OCc2cncs2)C(C)C)cs1`, the Potency result was “inactive”.
For `Cc1cccc(C)c1NC(=O)CN1CCN(CCCC(c2ccc(F)cc2)c2ccc(F)cc2)CC1`, the Potency entry was “inactive”.
Turning to `CC(C)Oc1ccccc1O`, the Potency result is “inactive”.
On the same count and under the same terms, the value for `c1ccc(Nc2cccc3ccccc23)cc1` was “inactive”; that for `c1ccc(OCCOc2ccccc2)cc1` was “inactive”; that for `CCOC(=O)c1ccc(OCCN2C[C@H](O)[C@@H](O)[C@H](O)[C@H]2CO)cc1` was “inactive”.
For the compound `CCCc1nc(C)c2c(=O)[nH]c(-c3cc(S(=O)(=O)N4CCN(CC)CC4)ccc3OCC)nn12`, the Potency entry was “inactive”.
For the compound `C[C@]12C=CC(=O)C=C1CC[C@H]1[C@@H]3C[C@@H](O)[C@](O)(C(=O)CO)[C@@]3(C)C[C@H](O)[C@@]12F`, the Potency result was “inactive”.
Same read-out and setting: the value for `Cc1cc(O)c(C(C)(C)C)cc1Sc1cc(C(C)(C)C)c(O)cc1C` was “inactive”.
As for `NCCOCCN`, the Potency result was “inactive”.
On to `CCCCN(CCO)CCCC`, for which the Potency entry is “inactive”.
For `O=C(O)c1ccccc1Nc1cc(Cl)ccc1C(=O)O`, the activity change, negative = inhibition was 0.168% [at 23.6 µM].
Consider `COCCOC(=O)C1=C(C)NC(C)=C(C(=O)OC(C)C)C1c1cccc([N+](=O)[O-])c1` (stereo not given), for which the Potency result is “inactive”.
Turning to `OC[C@H]1O[C@H](O[C@]2(CCl)O[C@H](CCl)[C@@H](O)[C@@H]2O)[C@H](O)[C@@H](O)[C@H]1Cl`, the Potency result is “inactive”.
The same measure, in the same setting: under `CC(=O)OCCN(CCOC(C)=O)c1ccc(N=Nc2ccc([N+](=O)[O-])cc2C#N)cc1` stands “inactive”; under `O=S(=O)(O)c1cc(Cl)c(Cl)cc1Cl`, “inactive”; under `CCCCN(CCCC)CCCCCCN(CCCC)CCCC`, “inactive”.
Regarding `CC(O)c1ccccc1` (stereo not given), the Potency entry is “inactive”.
As to `CO[Si](CCCNCCN)(OC)OC`, the Potency entry is “inactive”.
On the same count and under the same terms, the value for `C=C1c2cccc(O)c2C(O)=C2C(=O)[C@]3(O)C(O)=C(C(N)=O)C(=O)[C@@H](N(C)C)[C@@H]3[C@@H](O)[C@H]12` was “inactive”; that for `O=c1cc[nH]c(=O)[nH]1` was “inactive”; that for `CC[C@H](c1ccc(O)cc1)[C@@H](CC)c1ccc(O)cc1` was “inactive”.
The same measure, in the same setting: the value for `Cc1ccc(C(C)(C)O)cc1` was “inactive”.
Same read-out and setting: the value for `Cc1cc(O)c(C(C)C)cc1Cl` was “inactive”; that for `CCCCCCCCCCCSCC(=O)O` was “inactive”; that for `CS(C)(=O)=O` was “inactive”.
`C/C=C/C(=O)CCCC`: the Potency result is “inactive”.
The same measure, in the same setting: the value for `CCCCCC(CC)OC(=O)CCCOc1ccc(Cl)cc1Cl` (stereo not given) was “inactive”; that for `C=CC/C=C/C` was “inactive”.
As for `CCOC(=O)c1ccc(I)cc1`, the Potency entry is “inactive”.
With `CCC1OCC(COc2ccc(Oc3ccccc3)cc2)O1` (stereo not given), the Potency result is “inactive”.
As to `N#CCC(=O)O`, the Potency entry is “inactive”.
Turning to `CC(C)OC(=O)C(C)(C)Oc1ccc(C(=O)c2ccc(Cl)cc2)cc1`, the Potency result was “inactive”.
Same read-out and setting: the value for `O=P(c1ccccc1)(c1ccccc1)c1ccccc1` was “inactive”; that for `O=C(O)CNC(=O)c1ccc(CO)o1` was “inactive”.
For the compound `CCN=C1C=CC(=C(c2ccc(N(CC)CC)cc2)c2ccc(N(CC)CC)cc2)c2ccccc21`, the Potency entry was “inactive”.
For `COCC(C)N` (stereo not given), the Potency result is “inactive”.
In the case of `COc1ccc(C2CNC(=O)C2)cc1OC1CCCC1` (stereo not given), the Potency entry is “inactive”.
The same measure, in the same setting: under `CCOC(=O)COc1ccc2c(C)c(CCN(CC)CC)c(=O)oc2c1Cl` stands “inactive”.
Take `O=C(O)CCSSCCC(=O)O`: the Potency entry was “inactive”.

The record behind these values is PubChem BioAssay (Tox21).
